Assay outcomes (PubChem)
Cycloheximide cs – counter-screen for Shiga toxin inhibitors: cycloheximide protein synthesis inhibition; cell reporter, cycloheximide protein synthesis inhibition counterscreen; max response, %; hit rate 12% among 300,000; AID 2314; in the data active = max response mostly above about 13%, no sharp cut-off; inactive = mostly below about 14%; note: read at 38.3 µM for the half of the compounds with a filed dose; 0% is about no effect
Pf growth 48h – inhibits P. falciparum growth in the first generation, 48 h | P. falciparum luciferase growth in erythrocytes, 48 h | Potency, µM (series often up to 28.7 µM), without a hit: at the top dose activity change, negative = inhibition, most hits filed as inhibitors | hit rate 5.9% among 310,000; active = well fitted inhibition curve with a large enough effect; inconclusive = small, poorly fitted or top-dose-only effect, or another doubt; inactive = no such curve, though single readings can be large or run the other way; note: potency is the fitted concentration of half-maximal effect; % is set by controls: 0 for no effect and ±100 for the full control effect
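Cell-based growth assay: transgenic P. falciparum expressing firefly luciferase, cultured in red cells within RPMI 1640 containing 0.5% w/v Albumax, 24 mM bicarbonate and gentamycin. A drop in luciferase activity indicates inhibition.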
Shiga inhibitor – blocks Shiga toxin action in Vero cells. Vero cells, Shiga toxin protein synthesis inhibition reporter. inhibition, % at 38.7 µM. hit rate 9.2% among 290,000. AID 2315; in the data active = inhibition mostly above about 28%, no sharp cut-off; inactive = mostly below about 43%; note: 0% is about no effect
NS1 inh – blocks influenza NS1 protein function; hit rate 0.4% among 270,000; Potency, µM (doses to about 46.1 µM), for inactives: at the top dose activity, positive = more growth; AID 2326; note: potency is the fitted concentration of half-maximal effect; actives are rising curves; nearly all actives have a fitted effect of over 50% in size
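S. cerevisiae expressing influenza A NS1, grown in glucose, washed, then diluted 1:100 into pH 6.0 -URA galactose medium with 23 nl compound. Growth recovery read as OD600; NS1-free strain serves as control.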
SARS PLP yeast – SARS-CoV PLP inhibition in yeast | S. cerevisiae expressing SARS-CoV PLpro, growth rescue | Potency, µM (titrated, usually from 32.9 µM), for the others: top-dose activity, positive = growth rescue, actives largely listed as activators | hit rate 0.19% among 330,000 | AID 485353; note: potency is the fitted concentration of half-maximal effect; 0% is about no effect; nearly all actives have a fitted effect of over 55% in size
Pf growth 96h – P. falciparum growth inhibition at 96 hours | P. falciparum luciferase reporter growth, 96 h | Potency, µM (series often up to 28.7 µM), without a hit: at the top dose activity change, negative = inhibition, usual class: inhibitors | hit rate 6.9% among 320,000; active = well fitted inhibition curve with a large enough effect; inconclusive = small, poorly fitted or top-dose-only effect, or another doubt; inactive = no such curve, though single readings can be large or run the other way; note: potency is the fitted concentration of half-maximal effect; % is set by controls: 0 for no effect and ±100 for the full control effect
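Delayed-death screen, second-generation endpoint: infected erythrocytes, 2% hematocrit, 0.05% parasitemia final; 96 hours at 37 C, 5% CO2; luciferase detection reagent; luminescence decrease equals reduced growth.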
An asterisk follows results filed as active; ? = inconclusive; · = not tested or not shown. Only some compounds are listed: those with a hit (about 21% of all), similar ones and a draw of the others. Unless noted, calls come from the whole dose curve.

SMILES | Cycloheximide cs | Pf growth 48h | Shiga inhibitor | NS1 inh | SARS PLP yeast | Pf growth 96h
COc1ccc(-c2c(C3C4C=CCC(C)C4C(=O)N3Cc3ccccc3)ccc3ccccc23)cc1 (centres undefined) | 1.4 | · | 4.7 | · | · | ·
COc1ccc(NC(=O)CN2C(=O)CC(C)(C)S(=O)(=O)c3ccccc32)cc1 | 0.5 | · | -6.0 | -2.9% | -2.2% | -6.3%
CCc1ccc(C(=O)COC(=O)C(CCSC)NC(=O)C23CC4CC(CC(C4)C2)C3)cc1 (centres undefined) | -3.4 | -6.3% | -7.2 | -5.0% | -3.9% | ?
CN(Cc1ccc(F)cc1)C(=O)c1cccc(S(=O)(=O)N2CCN(c3ccccc3)CC2)c1 | · | 9.28µM* | · | · | 0.4% | ?
C=CCOc1c(CNc2ccc(C(=O)O)cc2)cccc1OC | -1.8 | 12.5% | -0.9 | -6.3% | 4.0% | 4.65µM*
NCCc1ccc(OCc2ccccc2)c(OCc2ccccc2)c1 | · | ? | · | · | -2.3% | 10.4µM*
O=C(/C=C/c1ccco1)NC(=S)Nc1cccc(C(=O)O)c1 | 22.8* | · | 44.8* | 10.2% | 4.1% | ?
O=C(CSc1ncccn1)Nc1cccc2ccccc12 | 21.8* | 7.8% | 19.6 | -17.2% | -1.3% | 30.8%
COc1cc(OCC(=O)NC(C)C)cc2c1C(=O)O[C@@H](C)CCCC(=O)CCCCC2 | -1.7 | -7.1% | -7.7 | -2.9% | 1.1% | ?
COc1ccc(/C=C/C(=O)OCC(=O)NCCC2=CCCCC2)cc1S(=O)(=O)N1CCOCC1 | -1.6 | -15.9% | -6.8 | · | -3.5% | -4.0%
COc1cccc(CN2CC(C(=O)NCc3cnn(C)c3)CCC2=O)c1 (centres undefined) | -2.2 | 3.2% | 8.1 | -3.4% | -9.8% | -4.9%
Cc1cc(OC(F)F)ccc1NC(=S)NCCc1ccccc1 | 4.8 | 0.0% | 5.3 | -1.0% | 10.3% | -13.2%
C/C(=N\NC(=O)c1sccc1C)c1ccncc1 | 43.9* | 98.3% | 109.1* | -12.7% | -1.5% | 7.38µM*
Cn1c(=O)c2c(nc(Sc3n[nH]c(N)n3)n2Cc2ccccc2Cl)n(C)c1=O | -0.6 | ? | 26.2 | 13.7% | 0.5% | 66.3%
CCC(CC)C(=O)Nc1c(C(=O)N2CCN(c3ccccc3)CC2)oc2ccccc12 | -3.1 | 10.4µM* | 2.4 | -22.2% | -9.3% | -9.2%
CCOC(=O)C1=CCC2c3c(c4ccccc4n3C)C(=O)C1N2C(=O)OC(C)(C)C (centres undefined) | · | 8.28µM* | · | · | -8.7% | ?
CCc1cc2cc(C(=O)N3CCN(c4ccccc4)CC3)sc2s1 | -1.9 | · | -4.8 | 0.1% | -0.1% | -27.0%
COc1cc(NC(=O)COc2cccc(OC)c2)cc(OC)c1 | 8.9 | 8.6% | -1.2 | -12.0% | 2.0% | 5.22µM*
CC1=C(C(=O)OC(C)C)C(c2ccc(Cl)cc2)n2c(s/c(=C\c3ccc(OCC(=O)O)cc3)c2=O)=N1 (centres undefined) | -1.6 | 11.7µM* | -4.0 | ? | 1.5% | 7.38µM*
COc1ccc(N2C(=O)NC(=O)C2=O)cc1 | 40.3* | 0.7% | 4.3 | 13.9% | 2.1% | 9.4%
CC(=O)c1sc(N/N=C2\CC3CC2C(C)C3(C)C)nc1C (centres undefined) | 34.2* | -29.1% | 48.1* | 7.2% | 2.3% | ?
S=C(NCCc1ccccc1)Nc1ccc(Nc2ccccc2)cc1 | -2.1 | ? | 9.3 | -31.0% | -3.5% | -3.0%
CCC(C)N(CCNC(=O)c1ccc2c(c1)NC(=O)c1ccccc1S2)C1CCCCC1 (centres undefined) | -4.1 | 1.85µM* | -3.3 | 4.2% | 0.4% | ?
CN(CC(=O)Nc1ccccc1F)S(=O)(=O)c1ccc2c(c1)n(C)c(=O)c(=O)n2C | -4.0 | 43.6% | -1.0 | -3.6% | -1.7% | 27.3%
COC(=O)c1ccc2c(c1)C(C)(C)C(/C=C/c1ccccc1O)=[N+]2C | -12.7 | ? | -26.2 | 8.5% | -24.4% | ?
SMILES | Cycloheximide cs | Pf growth 48h | Shiga inhibitor | NS1 inh | SARS PLP yeast | Pf growth 96h
O=C(NNC(=O)c1ccccc1Cl)c1cccs1 | 31.1 | 79.4% | 35.4* | 9.4% | 8.8% | ?
CCn1cc(C2C(C(=O)Nc3cc(C)ccn3)=C(C)NC3=C2C(=O)CC(C)(C)C3)c(C)n1 (centres undefined) | -1.7 | -16.3% | -4.2 | -3.7% | -4.0% | ?
O=C(Nc1nc2c(F)cccc2s1)c1ccco1 | 31.1* | 215.2% | 28.3* | -138.8% | -14.1% | 28.4%
O=C(Cc1cn2ccsc2n1)Nc1nc2c(s1)CCCC2 | 1.8 | · | 0.9 | -10.6% | -3.2% | 40.2%
CCOC(=O)C1=C(C)N=c2s/c(=C\c3cc(OC)c(OC)c(OC)c3)c(=O)n2C1/C=C/c1ccccc1 (centres undefined) | -2.5 | 14.7µM* | -17.6 | 12.7% | -19.1% | 2.08µM*
CC(C(=O)Nc1ccc(S(=O)(=O)N2CCCC2)cc1)N(C)CC(=O)Nc1cccc(F)c1 (centres undefined) | · | · | · | · | -7.7% | ·
O=C(CN1C(=O)COc2ccccc21)N(Cc1ccccc1)Cc1ccccn1 | 34.7* | -2.2% | 108.1 | -9.0% | 13.3% | ?
COc1cc2c(c(OC)c1OC)-c1ccc(O)c(=O)cc1[C@@H](NC(C)=O)CC2 | · | · | · | · | -4.0% | ·
COC(=O)C(NC(=O)CCc1c(C)nc2c(c(C)nn2-c2ccccc2)c1C)C(C)C (centres undefined) | -2.6 | 6.57µM* | -9.7 | -7.9% | -1.8% | 1.5%
CCCc1c(C(=O)Nc2ccc(OC)cc2)cnn1-c1ccccc1 | 21.6* | 8.1% | 53.6* | -6.2% | -1.2% | ?
O=C(Cn1nc(Cl)nc1Cl)c1ccc(F)cc1 | 8.9 | 11.7µM* | -6.8 | 9.3% | -0.8% | ?
COc1ccc2c(/C=C/c3cc[n+](C)cc3)c[nH]c2c1 | -2.0 | 1.17µM* | 4.7 | -2.9% | 0.6% | 0.522µM*
Cc1cccc(-c2nnc3n2N=C(c2ccccc2Br)CS3)c1 | 9.4 | ? | 13.2 | ? | -7.0% | -18.8%
COc1cc2c(cc1OC)C(c1ccc(C(F)(F)F)cc1)CC(=O)N2 (centres undefined) | 1.4 | ? | -5.0 | 21.7% | -1.3% | ?
CCOC(=O)C1=C(CN2CCN(C(=O)c3ccco3)CC2)NC(=O)NC1c1ccc(C)cc1 (centres undefined) | -2.4 | 13.1µM* | -19.3 | -1.1% | 7.2% | ?
O=C(NCc1cccnc1)c1cccc(S(=O)(=O)N2CCCC2)c1 | 51.5* | -21.2% | -18.8 | ? | 2.6% | 7.1%
Cc1cccc2sc(NC(=O)C3CC3)nc12 | 22.6* | 30.9% | 39.6* | -17.5% | · | 32.3%
O=C(Nc1ccc(Cl)cn1)c1cccnc1 | 14.5* | 44.1% | 2.6 | -3.0% | -2.8% | ·
Cc1occc1C(=O)Nc1ccc(S(N)(=O)=O)cc1 | 7.6 | 58.0% | 13.1 | 0.6% | 1.0% | 25.7%
O=C(O)C1SCCN1S(=O)(=O)c1ccc(N=NN2CCOCC2)cc1 (centres undefined) | 0.4 | 21.5% | -11.4 | -2.1% | 0.1% | 1.85µM*
